High-throughput results from PubChem.
CYP2C19 inh – blockers of cytochrome P450 2C19 activity – biochemical, luminescence, ADME assay, primary screen | P33261 | CYP2C19 Supersomes, luciferin-H EGE luminescence, 30 min | inhibition, % at 5 µM | 96,000 compounds, 21% hits | AID 778, 2007;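 active = CYP2C19 inhibition above a set limit at 5 µM in the primary screen, cut at about 50% in these data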;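 also: plate controls were negative control wells for no effect and 2.5 mM tranylcypromine positive control for full effect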
CYP2C9 act – human CYP2C9 activators, primary screen, biochemical, luminescence. Cytochrome P450 2C9 (Homo sapiens), P11712. 96,000 compounds, 1.4% hits. recombinant CYP2C9, luciferin-H conversion; stronger effect = higher value; factor 1 = untreated enzyme, 0 = blocked. AID 1024, 2008. activation factor at 5 µM;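 active = activation factor of 2 or more for CYP2C9 at a 5 µM dose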;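 also: 0 = sulfaphenazole-blocked wells and 1 = vehicle-only wells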
Target sequence (P11712 whole entry, looked up): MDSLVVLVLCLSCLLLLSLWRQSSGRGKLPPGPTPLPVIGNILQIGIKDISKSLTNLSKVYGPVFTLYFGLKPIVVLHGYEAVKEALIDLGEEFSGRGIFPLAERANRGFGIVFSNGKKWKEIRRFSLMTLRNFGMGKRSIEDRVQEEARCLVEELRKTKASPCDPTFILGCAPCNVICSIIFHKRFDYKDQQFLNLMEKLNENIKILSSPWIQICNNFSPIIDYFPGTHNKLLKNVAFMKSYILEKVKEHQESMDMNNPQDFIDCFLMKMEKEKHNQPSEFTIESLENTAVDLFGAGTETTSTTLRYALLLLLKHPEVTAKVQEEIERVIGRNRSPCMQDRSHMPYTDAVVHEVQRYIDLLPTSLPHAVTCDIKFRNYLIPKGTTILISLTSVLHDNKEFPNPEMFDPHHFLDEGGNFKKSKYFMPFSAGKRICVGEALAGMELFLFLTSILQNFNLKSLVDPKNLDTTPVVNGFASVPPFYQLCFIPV
Cav32 inh – Cav3.2 calcium influx blockers – cell-based, Fluo-4 calcium fluorescence, FDSS, MLSMR library, primary screen; Voltage-dependent T-type calcium channel subunit alpha-1H (Homo sapiens), O95180; Cav3.2-expressing cells; stronger effect = lower value; B-score at 10 µM; 100,000 compounds, 4% hits;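 active = single-dose well whose peak fluorescence ratio is a statistical outlier from its plate by either plate-standardised score or position-corrected B-score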
CYP2C19 activ – human CYP2C19 activators, primary screen, biochemical, luminescence; 96,000 tested, under 10 active; Cytochrome P450 2C19 (Homo sapiens), P33261; AID 1025, 2008; activation factor at 5 µM; recombinant CYP2C19, luciferin-H EGE luminescence; stronger effect = higher value; 0 = fully inhibited enzyme, 1 = untreated enzyme;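 active = activation factor of at least 2 at 5 µM in the primary screen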;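 also: 0 = wells with 2.5 mM tranylcypromine and 1 = vehicle-only wells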
CYP2C9 inhib – blockers of cytochrome P450 2C9 activity – biochemical, luminescence, ADME assay, primary screen | CYP2C9 Supersomes, luciferin-H conversion | inhibition, % at 5 µM | 96,000 compounds, 20% hits | AID 777, 2007;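 active = blocking of liver enzyme CYP2C9 beyond about 50% at 5 µM, limit read from the data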
An asterisk follows results filed as active; . = no result given. The list is not random: actives were taken first. Their share in the collection is about 27%.

SMILES	CYP2C19 inh	CYP2C9 act	Cav32 inh	CYP2C19 activ	CYP2C9 inhib
CC(C)(C)OC(=O)N1CC2Cc3[nH]c(=O)ccc3C(C2)C1 (centres undefined)	17.8	1	0.652	0.8	-2.8
COC(=O)c1cc(-c2ccc(OC)c(OC)c2)n[nH]1	55.0*	0.8	0.766	0.4	21.4
COC(=O)c1cc(Br)c(=O)n(CCC2=CCCCC2)c1	96.3*	0.2	-1.64	0	84.6*
Cc1cc(C)n(-c2ncnc3sc(C)c(C)c23)n1	2.6	1.2	0.29	1	-15.9
Cc1cc2ccccn2c1C(=O)c1ccncc1	98.1*	0.3	0.707	0	65.0*
CCN(CCNC(=O)c1cccc(N2CCCC2=O)c1)c1ccccc1	89.1*	1.1	0.109	0.1	-10.2
O=C(CSc1nnc(COc2ccc(Cl)cc2)o1)N1c2ccccc2CCc2ccccc21	27.5	0.3	-2.38	0.7	74.1*
O=C(c1ccc(Br)s1)N1CCN(Cc2ccc3c(c2)OCO3)CC1	39.8	0.6	-0.189	0.6	43.9
C/C(Cn1nc([N+](=O)[O-])cc1C)=N\NC(=O)c1cccc(Br)c1	59.4*	0.9	-0.0968	0.4	7.6
CCCCSc1nc(C)cc(SCC(=O)N/N=C/c2cccc(OC)c2O)n1	33.2	0.4	.	0.7	64.3*
CCOC(=O)Cc1csc(SCC(=O)/C(C#N)=C(\C)N)n1	94.6*	0.8	0.0318	0.1	19.3
Cc1ccc(S(=O)(=O)Nc2cccc3ncccc23)s1	44.7	2.5*	-1.26	0.6	-153.5
CCCSc1nc(C)nc2c1c(=O)n(C)c(=O)n2C	5.2	0.9	0.319	0.9	6.8
O=C(c1ccc(Cl)cc1Cl)c1ncc(C(F)(F)F)cc1Cl	53.0*	0.8	0.746	0.5	21.6
CCOc1cc2[nH]c(=S)n(CCCCC(=O)NCc3ccco3)c(=O)c2cc1OCC	-1.3	0.3	0.617	1	72.2*
O=C1Nc2ccccc2/C1=N/c1sc2c(c1C(=O)NCCc1ccccc1)CCCC2	26.4	0.5	.	0.7	49.7
N#C/C(=N\Nc1ccc(Cl)cc1)C(=O)c1ccccc1	68.7*	0.9	-5.55*	0.3	6.9
Cc1ccc(-c2noc(CCC(=O)Nc3cccc(C#N)c3)n2)cc1	24.1	0.6	-4.2*	0.8	44.7
Cc1ccc(-c2nc(C)sc2CC(=O)NCc2ccco2)cc1	55.5*	0.6	0.83	0.4	42.1
c1ccc(C2C3=C(Nc4ncnn42)c2ccccc2CCC3)cc1 (centres undefined)	51.6*	0.7	1.17	0.5	30.2
CNC(=O)CN(C1CCCCC1)S(=O)(=O)c1ccc(OC)c(Cl)c1	16.3	0.8	0.328	0.8	24.0
CC1CCc2nc(NC(=O)CN3CCN(c4ccccc4)CC3)sc2C1 (centres undefined)	7.8	0.9	-2.12	0.9	7.9
COn1c(SC2CCCCC2)nc2ccccc2c1=O	78.0*	0.2	-1.73	0.2	81.7*
O=C(Cn1c(SCC(=O)NC2CCCC2)nnc1-c1ccncc1)Nc1ccc2c(c1)OCO2	90.7*	0.1	-0.982	0.1	90.6*
CCOc1ccc2nc(NCCNC(=O)C3CC3)c(C)cc2c1	55.7*	0.5	0.495	0.4	52.2*
SMILES	CYP2C19 inh	CYP2C9 act	Cav32 inh	CYP2C19 activ	CYP2C9 inhib
COc1ccc(/C=C2/C(=O)ON=C2c2ccccc2)cc1OC	-6.3	1.1	0.95	1.1	-8.8
CCn1c(SCC(=O)c2ccc(OC)cc2)nnc1C(C)NC(=O)c1ccc(OC)cc1 (centres undefined)	28.0	0.8	0.414	0.7	16.8
CC1CCc2nc(NC(=O)C3COc4ccccc4O3)sc2C1 (centres undefined)	-1.1	0.8	-3.77	1	16.5
Cc1c(C(=O)OCCOC(C)C)[nH]c2c1C(=O)CC(C)(C)C2	58.2*	0.3	0.0785	0.4	70.3*
NCC(O)COCCC12CC3CC(CC(C3)C1)C2 (centres undefined)	87.9*	0.7	-0.527	0.1	25.2
CCOC(=O)C1=C(N)OC2=C(C(=O)CC(C)(C)C2)C1c1cccnc1 (centres undefined)	75.5*	0.3	1.53	0.2	71.2*
CCc1cc(=O)oc2cc(C)c3c(C)coc3c12	63.0*	0.8	.	0.4	16.8
CCOC(=O)C1=C(C)N(CCCC(=O)O)C(=O)NC1c1ccccc1OS(=O)(=O)c1ccc(C)cc1 (centres undefined)	.	.	0.979	.	.
Nc1ccc(C23CC4CC(CC(CO)(C4)C2)C3)cc1	71.3*	0.8	0.26	0.3	19.8
Cc1c(C(=O)O)c2cc(O)ccc2n1-c1ccccc1	34.1	0.6	0.763	0.7	36.4
COc1cccc(N2C(=O)C(c3ccccc3)=C(c3nc4ccccc4s3)C2NC(C)=O)c1 (centres undefined)	55.9*	0.5	.	0.4	51.4*
CCCc1cc2c(=O)c(-c3ccc4c(c3)OCCO4)c(C)oc2cc1OS(C)(=O)=O	23.0	0.9	0.223	0.8	11.0
CCCN(CCC)C(=O)Cc1coc2ccc3ccccc3c12	63.9*	1.9	-6.34*	0.4	-93.0
COC(=O)c1ccc(CSc2nc3scc(-c4cccs4)c3c(=O)[nH]2)o1	24.5	0.4	-0.688	0.8	57.2*
COc1ccc(N2C(=O)C3CCCN3C2c2cccc(F)c2)cc1Cl (centres undefined)	8.1	0.9	0.222	0.9	7.6
CCN=C1SC(C(=O)Nc2ccccc2)CC(=O)N1CC (centres undefined)	36.9	1.2	-0.134	0.6	-23.8
COC(C/C=C/C(=O)COCc1ccccc1)OC	.	.	0.53	.	.
Cc1cc(C)n(-c2nc3ccccc3c(=O)n2OCC(=O)OCc2ccccc2)n1	6.0	0.8	.	0.9	18.1
CCC(=O)Nc1cccc(C2=NOC3(C2)C[C@H](C(N)=O)N(C(=O)CC#N)C3)c1 (some centres undefined)	.	.	1.18	.	.
CC(=O)Nc1cc(C(=O)N2CCCC2)ccc1Sc1ccc(C)cc1	64.8*	0.6	-2.13	0.4	35.7
COC(=O)C1CC(O)CN1C(=O)c1ccco1 (centres undefined)	-22.7	1.2	1.14	1.2	-22.5
COc1ccccc1NC(=O)c1ccc(S(=O)(=O)N2CCOCC2)cc1	14.4	3.5*	0.0729	0.9	-248.9
COCC(=O)Nc1nnc(Cc2ccc(OC)cc2)s1	.	.	-0.324	.	.
Cc1cc(C)c(NC(=O)C2CSCCS2)c(C)c1 (centres undefined)	.	.	0.032	.	.
O=C(COC(=O)c1ccccn1)Nc1c(Cl)cccc1Cl	37.5	1.1	0.246	0.6	-5.3
CCOc1ccc(-c2[nH]ncc2-c2ccc(OC)c(OC)c2)c(O)c1	83.7*	0.2	-1.11	0.2	84.3*
Cc1csc(=O)n1CC(=O)OCc1cccc2ccccc12	.	.	-0.641	.	.
Cc1ccc(Nc2nc(N)nc(CN3CCN(c4ccccc4F)CC3)n2)cc1	4.8	0.9	-5.3*	1	7.2
